Assay results taken from publication PMC4552634, “A New Set of Chemical Starting Points with Plasmodium falciparum Transmission-Blocking Potential for Antimalarial Drug Discovery” (PLoS ONE, 2015).
Like-named read-outs stand apart in the source and are kept apart here. In all, about 13,000 compounds went through this assay and about 3,200 (25%) showed an effect of 50% or more. This is one part of the list.

Tested on: P. falciparum stage V gametocytes
Parameters: BacTiter-Glo ATP luminescence viability of purified stage V gametocytes in 384-well plates, per cent inhibition versus DMSO
Details: 48 h, 5 µM, inhibitor

SMILES	% Inhibition	% Inhibition (% Inhibition)
c1ccc(C(c2cccs2)N2CCN(Cc3ccc(OCCCN4CCCCC4)cc3)CC2)cc1 (stereo not drawn) [TCMDC-141954]	38.42%	–
Cc1cc(-c2nc3ccc(N4CCN(C)CC4)cc3[nH]2)nn1Cc1cc(Cl)ccc1OCC(C)C [TCMDC-136722]	42.92%	–
O=C(O)C(F)(F)F.OC1CCCN(Cc2ccc(-c3ccc(-c4nc5ccccc5[nH]4)cc3)cc2)C1 (stereo not drawn) [TCMDC-133829]	-32.2%	–
Cc1ccc(Nc2nc(C)cc(NC3CCN(C)CC3)n2)cc1 [TCMDC-133997]	39.13%	–
COc1ccc(CNC(=O)NC2CCN(c3ccnc(Nc4cc(OC)c(OC)c(OC)c4)n3)C2)cc1 (stereo not drawn) [TCMDC-133619]	-40.46%	–
COc1ccc(O)c(C(=O)c2cc(C(=O)NCCc3ccccc3)c(=O)n(CCc3ccccc3)c2)c1 [TCMDC-125435]	-12.88%	–
CCCCn1c(=N)c(C(=O)NCc2cccnc2)cc2c(=O)n3cccc(C)c3nc21 [TCMDC-124382]	12.6%	–
O=C(Nc1cccc(Cl)c1)c1cc2ccccc2cc1O [TCMDC-124171]	9.946%	–
OC(c1ccccc1)C1CN(CCc2ccccc2)CCC1(O)c1ccccc1 (stereo not drawn) [TCMDC-131287]	-3.552%	–
Cc1nc2c(Nc3nc(-c4ccncc4)cs3)ncnc2n1-c1ccccc1Cl [TCMDC-136288]	72.25%	–
CCc1cn2c3c(cc(C(=O)N[C@@H](Cc4ccccc4)[C@H](O)CNCc4ccc(C)cc4)cc13)N(C)S(=O)(=O)CC2 [TCMDC-135924]	11.35%	–
COc1ccc2cc(C=NNc3nc4ccccc4[nH]3)c(Cl)nc2c1 [TCMDC-124889]	-71.34%	–
CCOc1ccc(C(=O)Nc2cc(Br)c3c(c2)CNCC3)cc1C#N [TCMDC-139731]	94.42%	–
Cc1ccccc1CNC(=O)Nc1cccc(-c2csc(N=C(N)N)n2)c1 [TCMDC-139553]	79.76%	–
CCn1nc(C(=O)NC2CCOc3ccccc32)c2ccccc2c1=O (stereo not drawn) [TCMDC-124816]	60.74%	–
C=CCc1cc(Br)ccc1OCCCOc1c(C)nc(N)nc1N [TCMDC-131366]	-2.875%	–
N#Cc1ccc2[nH]cc(-c3cn4cc(SC5CCCC5)ccc4n3)c2c1 [TCMDC-134705]	-50.98%	–
O=C(/C=C/c1ccc(Cl)c(Cl)c1)NCCCCCN1CCC(CCNC(=O)Cc2ccc(Cl)cc2)CC1 [TCMDC-140001]	60.19%	–
CC(=O)Nc1ccc(C(=O)Nc2cccc(-c3ccc(-c4nc5ccccc5[nH]4)cc3)c2)cn1 [TCMDC-136827]	76.21%	–
c1cc(CN2CCN(c3ccncc3)CC2)cc(-c2ccc(-c3nc4ccccc4[nH]3)cc2)c1 [TCMDC-132921]	36.65%	–
O=C(c1ccc([N+](=O)[O-])o1)N1CCN(c2nc3c(F)cc(F)cc3s2)CC1 [TCMDC-125149]	102.2%	–
N#Cc1ccc(N2CCN(C(=O)c3cccc(-c4noc(C(F)(F)F)n4)c3)CC2)nc1 [TCMDC-132424]	8.571%	–

SMILES	% Inhibition	% Inhibition (% Inhibition)
COc1ccc(C=CC(=O)Nc2ccc(N3CCCC3)cc2)cc1 [TCMDC-125750]	-68.82%	–
Cl.Nc1nc(Nc2ccc(Cl)cc2)nc2ccccc12 [TCMDC-124354]	6.388%	–
CNC(=S)NN=C(C)c1ccccn1 [TCMDC-123475]	90.46%	–
CN1CCCN(Cc2ccc(-c3ccc(NC(=O)c4ccc(Cl)cc4)cc3)cc2)CC1 [TCMDC-132585]	-0.9433%	–
Cc1cc(NCCC(=O)Nc2ccccc2)nc(NCCc2ccccc2)n1 [TCMDC-134772]	51%	–
COc1cccc(C2=CC(C)(C)Oc3cc(OCCN(C)C)ccc32)c1 [TCMDC-131403]	8.416%	–
CC1CN(c2ccc(NC(=O)c3cccs3)cc2)CCN1Cc1cccc(F)c1 (stereo not drawn) [TCMDC-135008]	-22.55%	–
COc1cc(Cc2cnc(N)nc2N)ccc1OCc1csc(-c2ccc(Cl)cc2)n1 [TCMDC-138680]	16.88%	–
Cc1c(-c2cccc(CNCCc3ccc(Cl)cc3)c2)cnc(N)c1C [TCMDC-138274]	9.871%	–
COc1ccc2ncc(F)c(CCN3CCC(NCc4cc5c(cn4)OCCS5)CC3)c2c1 [TCMDC-134569]	54.76%	–
COc1cc(OC)cc(C(=O)Nc2nc(-c3ccccn3)cs2)c1 [TCMDC-125345]	25.53%	–
Fc1ccc2[nH]c(-c3cccc(-c4cccc(CNCC5CCCO5)c4)c3)nc2c1.O=C(O)C(F)(F)F (stereo not drawn) [TCMDC-133091]	-32.27%	–
CC(=O)N1c2ccccc2C(C)=CC1(C)C [TCMDC-123928]	-1.243%	–
COc1ccc(-c2cnc3ccc(NCc4ccc(S(N)(=O)=O)cc4)nn23)cn1 [TCMDC-136688]	73.26%	–
Cc1cc(N2CCCN(C)CC2)nc(Nc2ccc(Br)cc2)n1 [TCMDC-137014]	8.487%	–
CCCCCCCC1=NN2C(=N)C(=Cc3cc(Br)c(OCc4ccc(F)cc4)c(OCC)c3)C(=O)N=C2S1 [TCMDC-124035]	8.522%	–
Cc1nc(NCCCn2ccnc2)cc(-c2cncc(-c3ccc(OC(F)(F)F)cc3)c2)n1 [TCMDC-125423]	9.398%	–
CCC1CN2CCc3c([nH]c4ccccc34)[C@@H]2C[C@@H]1CC1NCCc2cc(OC)c(OC)cc21 (stereo partly drawn) [TCMDC-142009]	–	-17.31%
Cc1cnc(Nc2ccccc2)nc1NCCC(=O)Nc1ccccc1 [TCMDC-134914]	19.34%	–
CC(C)CCN=C(N)c1ccc(OCCCCCOc2ccc(C(N)=NCCC(C)C)cc2)cc1 [TCMDC-137618]	62.8%	–
Clc1cccc(Nc2ccc3c(N4CCCCC4)ncnc3n2)c1 [TCMDC-134937]	52.12%	–
COc1ccc2nccc([C@@H](O)CN3CCC(NCc4ccc5c(c4)NC(=O)CS5)CC3)c2c1 [TCMDC-141058]	3.469%	–

SMILES	% Inhibition	% Inhibition (% Inhibition)
Cc1cccc2[nH]c(-c3cccc(-c4cccc(NC(=O)C5CC(=O)Nc6ccccc65)c4)c3)nc12 (stereo not drawn) [TCMDC-137097]	79.84%	–
NC[C@H](CC1CCCCC1)NC(=O)c1ccc(-c2ccnc3[nH]ccc23)s1 [TCMDC-134150]	38.45%	–
Nc1nc(N)c2c(Sc3ccc(F)cc3)cccc2n1 [TCMDC-137179]	36.57%	–
CC(C)C[C@H](Nc1ccnc(NCC2CCCCC2)n1)C(=O)NCCc1ccccc1 [TCMDC-134713]	-30.95%	–
C(=NNc1ccnc2ccccc12)c1ccncc1 [TCMDC-142016]	-6.172%	–
N=C(N)NN=CC(=O)Nc1ccc(Cl)cc1 [TCMDC-137472]	9.695%	–
Cn1cncc1C(=O)Nc1cccc(-c2cccc(-c3nc4ccccc4[nH]3)c2)c1 [TCMDC-137054]	26.78%	–
CC(C)CNCc1cccc(-c2ccc(CN(C(=O)c3cccs3)C3CCN(Cc4ccccc4)CC3)cc2)c1 [TCMDC-140569]	103.7%	–
CN(C)Cc1cccc(-c2cnc(N)c(-c3nc4ccc(S(C)(=O)=O)cc4[nH]3)c2)c1 [TCMDC-133721]	43.08%	–
N#Cc1ccc2c(c1)CN(CCC1CCC(NC(=O)c3cc4cc(OC(F)(F)F)ccc4[nH]3)CC1)CC2 (stereo not drawn) [TCMDC-139160]	23.56%	–
CC1CCc2c(C(=O)Nc3c(F)cc(F)cc3Br)csc2C1 (stereo not drawn) [TCMDC-125219]	6.238%	–
CC1(C)N=C(N)N=C(N)C1c1ccc(Cl)c(Cl)c1 (stereo not drawn) [TCMDC-137491]	-1.127%	–
O=C(/C=C/c1ccc(Cl)c(Cl)c1)NCCCCCN1CCC(NC(=O)Nc2ccc(F)c(Cl)c2)CC1 [TCMDC-135720]	-54.39%	–
COc1c(C2CCN(CCCCNC(=O)c3ccc(-c4ccc(C#N)cc4)c(O)c3)CC2)ccc2c1CCCC2 [TCMDC-138682]	69.72%	–
O=C(Nc1cccc(-c2cccc(-c3nc4ccccc4[nH]3)c2)c1)c1ccoc1 [TCMDC-136840]	9.278%	–
CC1CN=C(c2ccc(NC(=O)c3ccc(C(=O)Nc4ccc(C5=NCC(C)N5)cc4)cc3)cc2)N1 (stereo not drawn) [TCMDC-137474]	8.984%	–
Cc1ccc(C)c2c1[nH]c1ccc(C3=NCCN3)cc12 [TCMDC-137683]	24.52%	–
O=C(Nc1cccc(-c2nn3ccccc3c2-c2ccnc(Nc3ccc(Cc4ccncc4)cc3)n2)c1)c1c(F)cccc1F [TCMDC-135845]	-48.11%	–
O=c1cc(NCCCNC2CCOc3c(I)cc(Cl)cc32)[nH]c2ccccc12 (stereo not drawn) [TCMDC-139489]	-10.52%	–
COc1c(Br)cc(Br)cc1C(C)=O [TCMDC-123841]	-7.365%	–
Cc1cccc2nc(-c3ccc(-c4cccc(CNCc5ccccc5)c4)s3)[nH]c12.O=C(O)C(F)(F)F [TCMDC-132703]	-30.5%	–
Cc1cc(C(=O)N[C@H]2CCN(Cc3ccc(OCCCN(C)C)cc3)C2)ccc1Br [TCMDC-140368]	17.03%	–
